This is part of a sample that, as a whole, favours compounds with a hit. Of some 83,000 tested, about 20% had one in any assay.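 The test compound was applied at a single concentration to cells in 96-well plates for 48 hours, and percent growth was recorded.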 Calls of active or inactive are those of the source. How the source made its calls: active means growth percent below 10; inactive means the rest.
Experiments:
Assay in all cases: NCI-60 one-dose screen, 48 h (100 = growth as untreated, 0 = no growth, -100 = all killed)
Conditions in all cases: 10 µM unless noted
SR leukemia = test system: SR leukemia
OVCAR-8 ovarian = test system: OVCAR-8 ovarian
SK-OV-3 ovarian = test system: SK-OV-3 ovarian
IGROV1 ovarian = test system: IGROV1 ovarian
OVCAR-3 ovarian = test system: OVCAR-3 ovarian
HS 578T breast = test system: HS 578T breast
NCI/ADR-RES ovarian = test system: NCI/ADR-RES ovarian
OVCAR-5 ovarian = test system: OVCAR-5 ovarian
OVCAR-4 ovarian = test system: OVCAR-4 ovarian
RPMI-8226 leukemia = test system: RPMI-8226 leukemia

Measured: growth

COC(=O)CSc1ccc(Cl)cc1
inactive: SR leukemia 78% | OVCAR-8 ovarian 106% | SK-OV-3 ovarian 102% | IGROV1 ovarian 93.9% | OVCAR-3 ovarian 122% | HS 578T breast 108% | NCI/ADR-RES ovarian 115%

CC(=O)N1N=C(C2C(=O)N(C)C(=O)N(C)C2=O)CC1c1ccccc1C(=O)O (stereo unspecified)
inactive: SR leukemia 93% | OVCAR-8 ovarian 103% | OVCAR-5 ovarian 104% | SK-OV-3 ovarian 94.8% | IGROV1 ovarian 112% | OVCAR-3 ovarian 109% | NCI/ADR-RES ovarian 105%

COC(=O)[C@H](Cc1cn(C)cn1)NC(=O)[C@H](CC(C)C)NC(=O)Nc1cc(C(F)(F)F)cc(C(F)(F)F)c1
active: SR leukemia -46.5% [100 µM] | OVCAR-5 ovarian -98.6% [100 µM] | OVCAR-4 ovarian -97% [100 µM] | SK-OV-3 ovarian -100% [100 µM] | IGROV1 ovarian -89.2% [100 µM] | OVCAR-3 ovarian -98.8% [100 µM] | HS 578T breast -17.3% [100 µM] | NCI/ADR-RES ovarian -67.3% [100 µM]

COc1cc(C2CC(c3cccc(Nc4ccnc5cc(Cl)ccc45)c3)=NN2C=O)cc(OC)c1OC (stereo unspecified)
active: SR leukemia 4.97% | OVCAR-4 ovarian -16.7% | OVCAR-3 ovarian -81.2% | HS 578T breast -20.1% | NCI/ADR-RES ovarian 5.17%
inactive: OVCAR-8 ovarian 23.2% | IGROV1 ovarian 40.6%

CCN1C(=O)N(CC)C2C1N=C(SC)N2/N=C/C=C/c1ccccc1OC (stereo unspecified)
inactive: SR leukemia 13.3% | OVCAR-8 ovarian 10.9% | OVCAR-4 ovarian 50.5% | SK-OV-3 ovarian 18.9% | IGROV1 ovarian 22.2% | HS 578T breast 59.2%
active: OVCAR-3 ovarian -18.9% | NCI/ADR-RES ovarian -0.869%

Cn1c(=O)c2c(nc(N/N=C/c3ccccc3Cl)n2C)n(C)c1=O
inactive: RPMI-8226 leukemia 111% | OVCAR-8 ovarian 98.6% | OVCAR-5 ovarian 95.7% | OVCAR-4 ovarian 115% | SK-OV-3 ovarian 110% | IGROV1 ovarian 102% | OVCAR-3 ovarian 119% | HS 578T breast 137% | NCI/ADR-RES ovarian 97.3%

O/N=C/c1ccncc1
inactive: SR leukemia 107% | OVCAR-8 ovarian 107% | SK-OV-3 ovarian 100% | IGROV1 ovarian 114% | OVCAR-3 ovarian 113% | HS 578T breast 107% | NCI/ADR-RES ovarian 105%

CN(C)CCCN1c2ccccc2CCc2ccccc21
inactive: RPMI-8226 leukemia 99.4% | OVCAR-8 ovarian 97.4% | OVCAR-5 ovarian 103% | OVCAR-4 ovarian 68.7% | SK-OV-3 ovarian 94.1% | IGROV1 ovarian 94.8% | OVCAR-3 ovarian 116% | HS 578T breast 103% | NCI/ADR-RES ovarian 107%

Cc1cc(N)cc(C)c1-c1c(Br)cc(N)cc1Br
active: SR leukemia 9.99% | OVCAR-3 ovarian 1.61% | NCI/ADR-RES ovarian -1.83%
inactive: OVCAR-8 ovarian 31% | OVCAR-5 ovarian 45.9% | IGROV1 ovarian 21% | HS 578T breast 34.1%

C=C(C)[C@@H]1CC[C@]2(C(=O)NS(=O)(=O)c3ccccc3)CC[C@]3(C)[C@H](CC[C@@H]4[C@@]5(C)CC[C@H](OC(=O)NS(=O)(=O)c6ccccc6)C(C)(C)[C@@H]5CC[C@]43C)[C@@H]12
inactive: OVCAR-8 ovarian 18.4% | OVCAR-5 ovarian 15.5% | OVCAR-4 ovarian 38.1% | SK-OV-3 ovarian 29.7% | IGROV1 ovarian 17.6% | HS 578T breast 14.5% | NCI/ADR-RES ovarian 17.1%
active: RPMI-8226 leukemia -55.3% | OVCAR-3 ovarian -31.3%

CC(C)[C@@H]1C=C2CC[C@H]3[C@](C)(CN)CCC[C@]3(C)[C@H]2CC1
inactive: RPMI-8226 leukemia 20.7% | OVCAR-8 ovarian 82.3% | OVCAR-5 ovarian 111% | OVCAR-4 ovarian 77.3% | SK-OV-3 ovarian 113% | IGROV1 ovarian 92.2% | OVCAR-3 ovarian 44.4% | HS 578T breast 74.6% | NCI/ADR-RES ovarian 106%

COc1ccc(-n2nc(C(=O)Nc3ccc(F)cc3)nc2-c2cc(OC)c(OC)c(OC)c2)cc1
inactive: RPMI-8226 leukemia 96.8% | OVCAR-5 ovarian 97.8% | OVCAR-4 ovarian 90.5% | SK-OV-3 ovarian 94.8% | IGROV1 ovarian 98.1% | OVCAR-3 ovarian 92.4% | HS 578T breast 89.3% | NCI/ADR-RES ovarian 85%

COC(=O)c1ccc2c(c1)nc(-c1ccc(Cl)cc1)n2-c1cc(C(C)(C)C)[nH]n1
inactive: RPMI-8226 leukemia 56.8% | OVCAR-8 ovarian 83.1% | OVCAR-5 ovarian 121% | OVCAR-4 ovarian 81.4% | SK-OV-3 ovarian 104% | IGROV1 ovarian 54.2% | OVCAR-3 ovarian 41.9% | NCI/ADR-RES ovarian 14.2%

COc1cc(NC(=O)CSc2nc3ccc(Cl)cc3c(=O)n2-c2ccccc2)cc(OC)c1OC
inactive: OVCAR-8 ovarian 93.2% | OVCAR-5 ovarian 96.3% | OVCAR-4 ovarian 85.7% | SK-OV-3 ovarian 101% | IGROV1 ovarian 91.5% | OVCAR-3 ovarian 97% | HS 578T breast 81.5% | NCI/ADR-RES ovarian 90.8%

NC(N)=N/N=C/c1ccc(Cl)cc1
inactive: OVCAR-8 ovarian 88.3% | SK-OV-3 ovarian 76.5% | IGROV1 ovarian 97.6% | OVCAR-3 ovarian 56.8% | HS 578T breast 75.4% | NCI/ADR-RES ovarian 79.9%

NNc1ccc(S(N)(=O)=O)cc1
inactive: OVCAR-5 ovarian 102% | OVCAR-4 ovarian 110% | IGROV1 ovarian 110% | OVCAR-3 ovarian 111% | HS 578T breast 110% | NCI/ADR-RES ovarian 94.2%

COc1cc(OC)c(C(=O)/C=C/c2cccc(OC(C)=O)c2)cc1CC=C(C)C
inactive: OVCAR-5 ovarian 107% | OVCAR-4 ovarian 75.1% | SK-OV-3 ovarian 102% | IGROV1 ovarian 59.2% | OVCAR-3 ovarian 37.7% | NCI/ADR-RES ovarian 72%
active: RPMI-8226 leukemia 7.53%

CCCCCCCCCCCC1=NC(C)(C)CN1CCO
inactive: OVCAR-8 ovarian 78.1% | OVCAR-5 ovarian 92% | OVCAR-4 ovarian 72.6% | IGROV1 ovarian 38.5% | OVCAR-3 ovarian 81% | HS 578T breast 59.3% | NCI/ADR-RES ovarian 90.3%

CCOC(=O)c1cnc(SCC)nc1SC#N
inactive: OVCAR-8 ovarian 96.8% | OVCAR-5 ovarian 94% | SK-OV-3 ovarian 115% | IGROV1 ovarian 98.7% | OVCAR-3 ovarian 87.3% | HS 578T breast 121% | NCI/ADR-RES ovarian 100%

COc1ccc(-c2cc(-c3cc4ccccc4oc3=O)n(-c3ccccc3)n2)cc1
inactive: RPMI-8226 leukemia 86.4% | OVCAR-5 ovarian 91.1% | OVCAR-4 ovarian 13.2% | SK-OV-3 ovarian 76.7% | IGROV1 ovarian 14% | OVCAR-3 ovarian 68.2% | HS 578T breast 66.4% | NCI/ADR-RES ovarian 69.5%

CN(C)c1ccc(/C=C\c2cccc[n+]2C)cc1
inactive: OVCAR-8 ovarian 28.6% | OVCAR-5 ovarian 49.5% | OVCAR-4 ovarian 34.1% | SK-OV-3 ovarian 42.2% | IGROV1 ovarian 68.8% | HS 578T breast 61.5% | NCI/ADR-RES ovarian 105%
active: RPMI-8226 leukemia 3.96% | OVCAR-3 ovarian 9.08%

COc1nccc2c(Sc3ccccc3)nc(N)nc12
inactive: RPMI-8226 leukemia 93.2% | OVCAR-8 ovarian 101% | OVCAR-5 ovarian 107% | OVCAR-4 ovarian 99.7% | SK-OV-3 ovarian 114% | IGROV1 ovarian 114% | OVCAR-3 ovarian 119% | NCI/ADR-RES ovarian 106%

CCCCCCCCCCCCCC
inactive: RPMI-8226 leukemia 103% | OVCAR-5 ovarian 108% | OVCAR-4 ovarian 103% | IGROV1 ovarian 117% | OVCAR-3 ovarian 122% | HS 578T breast 106% | NCI/ADR-RES ovarian 96.9%

O=C(N/N=C/c1ccc([N+](=O)[O-])o1)c1ccc(O)cc1
inactive: OVCAR-8 ovarian 17.6% | OVCAR-5 ovarian 78.7% | OVCAR-4 ovarian 42% | SK-OV-3 ovarian 63.8% | IGROV1 ovarian 30.5% | OVCAR-3 ovarian 23.4% | NCI/ADR-RES ovarian 36.6%

COc1ccc(N=C2CSc3nnc(-c4cc(F)c(Cl)cc4Cl)n3N2)cc1
active: OVCAR-8 ovarian 6.26% | OVCAR-5 ovarian -20.5% | SK-OV-3 ovarian -42.3% | IGROV1 ovarian -45.1% | OVCAR-3 ovarian -74% | HS 578T breast -43.8% | NCI/ADR-RES ovarian 9.18%

Fc1ccc(-c2nc(-c3ccc(-c4nc5ccc(F)cc5[nH]4)cc3)no2)cc1
inactive: RPMI-8226 leukemia 88.1% | OVCAR-8 ovarian 86.5% | OVCAR-5 ovarian 94.7% | SK-OV-3 ovarian 39.8% | IGROV1 ovarian 74.3% | OVCAR-3 ovarian 94.3% | HS 578T breast 71.3% | NCI/ADR-RES ovarian 73.9%

CCCNCCC(C)=O
inactive: RPMI-8226 leukemia 108% | OVCAR-8 ovarian 106% | OVCAR-5 ovarian 101% | OVCAR-4 ovarian 107% | SK-OV-3 ovarian 116% | IGROV1 ovarian 118% | OVCAR-3 ovarian 116% | HS 578T breast 89.9% | NCI/ADR-RES ovarian 100%

C[N+](C)(C)CCCCCCCCCC[N+](C)(C)C
inactive: RPMI-8226 leukemia 96% | OVCAR-8 ovarian 98.7% | OVCAR-5 ovarian 117% | OVCAR-4 ovarian 87.2% | SK-OV-3 ovarian 106% | IGROV1 ovarian 91.5% | OVCAR-3 ovarian 105% | NCI/ADR-RES ovarian 98.4%

FC(F)(F)c1cc(-c2nnc3n2N=C(Cl)CS3)cc(C(F)(F)F)c1
inactive: RPMI-8226 leukemia 95.6% | OVCAR-5 ovarian 114% | OVCAR-4 ovarian 123% | SK-OV-3 ovarian 99.9% | IGROV1 ovarian 114% | OVCAR-3 ovarian 116% | HS 578T breast 105% | NCI/ADR-RES ovarian 99.1%

CCOC(=O)Nc1ccc2nc(N3CCCCCC3)sc2c1
active: SK-OV-3 ovarian 5.7% | OVCAR-3 ovarian -20.5% | NCI/ADR-RES ovarian 0.974%
inactive: RPMI-8226 leukemia 19.5% | OVCAR-8 ovarian 32.7% | OVCAR-5 ovarian 65.7% | OVCAR-4 ovarian 57.5% | IGROV1 ovarian 49.8% | HS 578T breast 43.7%

COc1ccc(-c2nc3ccccc3n3cccc23)cc1
inactive: RPMI-8226 leukemia 75.6% | OVCAR-8 ovarian 103% | OVCAR-5 ovarian 113% | OVCAR-4 ovarian 99.8% | SK-OV-3 ovarian 122% | IGROV1 ovarian 47.1% | OVCAR-3 ovarian 101% | HS 578T breast 111% | NCI/ADR-RES ovarian 107%
